About 14,000 (4.5%) of roughly 310,000 compounds showed an effect of 50% or more. The effect is printed as a negative number. The entries come from a sample that favours strong results as a whole.
Target: human ether-à-go-go-related gene (hERG) potassium channel (human, UniProt Q12809)
Test: primary screen, population patch clamp on CHO cells stably expressing hERG; higher = less effect of the substance
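Also: peak tail current of the secondary pulse compared with the same well before compound.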

human ether-à-go-go-related gene (hERG) potassium channel, sequence (Q12809 whole entry, looked up): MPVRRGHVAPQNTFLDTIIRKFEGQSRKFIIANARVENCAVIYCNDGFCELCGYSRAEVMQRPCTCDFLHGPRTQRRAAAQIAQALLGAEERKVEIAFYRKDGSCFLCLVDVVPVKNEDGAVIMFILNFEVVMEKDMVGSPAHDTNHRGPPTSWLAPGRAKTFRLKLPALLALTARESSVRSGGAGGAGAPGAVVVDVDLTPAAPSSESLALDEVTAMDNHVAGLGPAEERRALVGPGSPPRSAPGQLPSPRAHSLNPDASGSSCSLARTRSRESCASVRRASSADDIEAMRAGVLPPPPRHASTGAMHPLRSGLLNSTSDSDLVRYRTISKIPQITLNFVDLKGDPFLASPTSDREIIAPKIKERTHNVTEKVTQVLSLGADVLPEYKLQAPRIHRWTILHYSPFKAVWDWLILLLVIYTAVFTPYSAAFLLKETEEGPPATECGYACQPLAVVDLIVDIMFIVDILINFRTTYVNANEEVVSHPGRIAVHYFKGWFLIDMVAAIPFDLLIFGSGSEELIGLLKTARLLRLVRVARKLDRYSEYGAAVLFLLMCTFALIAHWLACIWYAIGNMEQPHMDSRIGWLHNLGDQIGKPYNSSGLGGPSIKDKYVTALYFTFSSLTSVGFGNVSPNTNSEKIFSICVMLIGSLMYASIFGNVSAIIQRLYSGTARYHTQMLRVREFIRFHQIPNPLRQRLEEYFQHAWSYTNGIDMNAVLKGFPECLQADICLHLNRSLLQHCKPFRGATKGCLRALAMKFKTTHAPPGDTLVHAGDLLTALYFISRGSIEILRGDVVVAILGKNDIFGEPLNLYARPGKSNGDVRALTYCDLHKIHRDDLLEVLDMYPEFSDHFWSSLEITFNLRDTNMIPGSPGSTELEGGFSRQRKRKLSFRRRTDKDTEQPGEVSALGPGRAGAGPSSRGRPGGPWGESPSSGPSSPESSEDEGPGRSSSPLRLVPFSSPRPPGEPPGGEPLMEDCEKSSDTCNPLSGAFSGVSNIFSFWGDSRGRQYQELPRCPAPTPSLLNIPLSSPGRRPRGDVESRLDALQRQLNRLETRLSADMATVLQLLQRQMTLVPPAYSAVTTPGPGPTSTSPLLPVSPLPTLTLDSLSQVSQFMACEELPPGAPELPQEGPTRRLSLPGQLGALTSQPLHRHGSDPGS

SMILES	hERG current change (%, negative = inhibition) at 10uM
CCC/C=N/Nc1nnc(Cc2ccc(OC)c(OC)c2)c(=O)[nH]1	27.2%
COC(=O)c1c(C(=O)OC)c2ccccn2c1C(=O)c1ccccc1	6.74%
O=C(CSCc1ccccc1Br)N/N=C/c1ccc(OCC(=O)N2CCCCC2)cc1	-15.9%
Cc1nn(C(C)C)c(C)c1CN1CCCC(C(=O)c2cccc(OC(C)C)c2)C1 (stereo not shown)	-39.6%
O=C(CSc1nnc(-c2cccs2)n1Cc1ccco1)Nc1ccc2c(c1)OCO2	-14.6%
Cc1cc2[nH]c3c(c[n+](C)c4ccccc34)c2cc1C.[I-]	-77.8%
CCOc1ccc(NC(=O)COC(=O)CNC(=O)c2ccc(-c3ccccc3)cc2)cc1	2.3%
Cc1cc(C)nc(Nc2ncn[nH]2)n1	-73.3%
CC12CCC(=O)N1C(C(=O)Nc1cccc(S(=O)(=O)N3CCCCC3)c1)CS2 (stereo not shown)	-43.9%
CSc1ccccc1C(=O)NCCS(=O)(=O)N1CCN(c2ccc(F)cc2)CC1	-67.6%
O=C(O)c1ccc2c(c1)CCC2	9.54%
O=C(NC1CC1)c1ccc(CS(=O)(=O)c2c(Cl)cccc2Cl)o1	-5.87%
O=C(Nc1nnc(SCc2ccc(Cl)cc2)s1)C1CCCO1 (stereo not shown)	-21.9%
COCCC(=O)N1CCCC(CCC(=O)NCc2ccc(F)c(F)c2)C1 (stereo not shown)	22.8%
CC(C)n1nc(C(=O)Oc2ccc(Cl)cc2)c2ccccc2c1=O	5.39%
Nc1c(-c2cccc(Cl)c2)cnn1-c1ccccc1	-60.3%
C/C(=N\NC(=O)C(C)Nc1cccc(Cl)c1)c1ccc([N+](=O)[O-])cc1 (stereo not shown)	-50.5%
COc1ccc(N2CCN(C(=O)c3cc(C)oc3C)CC2)cc1	12.7%
O=C(Nc1cc(Cl)ccc1C(=O)O)c1ccc(CN2C(=O)c3ccccc3C2=O)cc1	20.7%
Cc1[nH]n(-c2ccccc2)c(=O)c1C=NCC1CCCO1 (stereo not shown)	13.8%
O=C(CCc1nnc(Cc2cccc(C(F)(F)F)c2)o1)NC1CC1	32.2%
COC1=CC=C2[C@H]3Cc4ccc(OC)c5c4[C@@]2(CCN3C)[C@H]1O5.Cl	10.3%
O=C(Cc1cccs1)N1CCC(c2nc3c(nnn3Cc3ccccc3)c(=O)[nH]2)CC1	-56%

SMILES	hERG current change (%, negative = inhibition) at 10uM
COc1ccccc1CN(C)C(=O)c1cc(C)nc2ccccc12	-65.1%
CC(C)[C@H](NC(=O)C1CC(=O)N(c2ccc(F)cc2)C1)C(=O)N1CCCCC1 (stereo partly shown)	7.29%
CCN(CC(=O)NCc1cccs1)C(=O)c1cccc(S(=O)(=O)NC)c1	-12.2%
CCCCN(C)C(=O)c1ccc2c(c1)S(=O)(=O)c1ccccc1C2=O	-24.4%
O=C(COC(=O)C1CCN(S(=O)(=O)c2cccc3cccnc23)CC1)c1ccc([N+](=O)[O-])cc1	13.1%
Cn1c(=O)c2c(nc(CN3CCN(C(=O)c4ccco4)CC3)n2Cc2cccc(Cl)c2)n(C)c1=O	-60.1%
CCC1CCCCN1C(=S)NCc1ccccc1 (stereo not shown)	-1.29%
COc1ccc(C2CC(c3ccccc3)Nc3nc(NS(C)(=O)=O)nn32)cc1 (stereo not shown)	7.1%
Cc1ccc2nc(NC(=O)/C=C/c3ccc4c(c3)OCO4)sc2c1	14.8%
CCOc1ccc(C(=O)c2cc([N+](=O)[O-])ccc2N2CCOCC2)cc1	-20.4%
COc1ccc(OCCCC(=O)OCC(=O)c2ccc3c(c2)NC(=O)CO3)cc1	15.7%
CC(Oc1cc2oc(=O)c3c(c2cc1Cl)CCCC3)C(=O)NCc1ccncc1 (stereo not shown)	-41.8%
Cn1c(N)c(C(=O)COC(=O)COc2ccc(Br)cc2)c(=O)n(C)c1=O	-72.6%
O=C(Cc1ccccc1F)NC1CCSc2ccccc21 (stereo not shown)	-13%
CC(C)c1ccc(/C=N/NC(=O)c2cccc(S(=O)(=O)N3CCOCC3)c2)cc1	10.1%
CC(C)(C)C(=O)N1CCN(c2ccc(Cl)cc2[N+](=O)[O-])CC1	-39.3%
O=C1CC(c2ccccc2)CC(O)=C1C=NCCN1CCOCC1 (stereo not shown)	-0.797%
CC1Cc2ccccc2N1C(=O)c1cc2sccc2n1Cc1ccc(F)cc1 (stereo not shown)	12.3%
Cc1ccc(OCc2ccccc2Br)c([N+](=O)[O-])n1	16.7%
Cc1ccc(C)c(OCc2cc(C(=O)N3C[C@@H](C)O[C@@H](C)C3)no2)c1	4.95%
CCOc1ccc(Br)cc1S(=O)(=O)Nc1cccc(S(=O)(=O)N(CC)CC)c1	-4.53%
O=C(c1cccc(C(F)(F)F)c1)C1CCCN(C(=O)C2CCOCC2)C1 (stereo not shown)	-51.3%
O=C(c1ccncc1)N1CCN(S(=O)(=O)c2ccccc2Br)CC1	4.86%

SMILES	hERG current change (%, negative = inhibition) at 10uM
Cc1[nH]nc2c1C1(CCOCC1)C(C#N)=C(N)O2	-56.7%
O=C(c1ccc(Br)o1)N1CCN(c2ncccn2)CC1	0.956%
COC(=O)C1Cc2c([nH]c3ccccc23)CN1 (stereo not shown)	1.45%
CC1(c2nnc(-c3ccncc3)o2)CC(c2c(Cl)cccc2Cl)=NO1 (stereo not shown)	-69.8%
CN(C)CCCN(C(=O)c1cccs1)c1nc2cc3c(cc2s1)OCO3.Cl	-56.8%
COc1ccc(CCNC(=O)C2CCCN(c3ncnc4c3nc3n4CCCCC3)C2)c(OC)c1 (stereo not shown)	-42.8%
c1ccn2cc(-c3ccc4c(c3)OCCO4)nc2c1	1.08%
COc1ccc(S(=O)(=O)Nc2c(NC3CCCCC3)c3ccccc3oc2=O)cc1	-45.2%
Cc1cc(N2CCOCC2)n2ncc(-c3ccccc3)c2n1	-18.5%
O=C(CSc1nccn1-c1ccc(Cl)cc1)N1CCCc2ccccc21	-11.7%
N#Cc1c(NCCO)nc(NCc2ccccc2)c2c1CCN(Cc1ccccc1)C2	-27.1%
CCS(=O)(=O)Nc1ccc(C2=NN(C(=O)c3ccco3)C(c3cccc(F)c3)C2)cc1 (stereo not shown)	-32.4%
COc1ccccc1NC(=O)c1ccccc1NC(=O)c1cc(Cl)ccc1NC(=O)c1ccco1	2.97%
Cl.OC(c1ccccc1)(c1ccc(F)cc1)C(c1ccccc1)N1CCOCC1 (stereo not shown)	16.8%
COc1ccc(-n2c(SCC(=O)Nc3nccs3)nc3c(c2=O)SC(C)C3)cc1 (stereo not shown)	-13.5%
CCC1CCCCN1CCCNC(=O)C1CCC(CNS(=O)(=O)c2c(C)cc(C)cc2C)CC1 (stereo not shown)	-68.3%
Cc1ccc(C#CC[N+]2(C)CCCCC2)cc1.[Br-]	14%
CC(=O)c1sc(NC(=O)CCOc2ccccc2)nc1C	5.9%
Cc1ccc(C)c(S(=O)(=O)N2CCN(C(=O)c3ccc(N4CCCC4)c([N+](=O)[O-])c3)CC2)c1	-9.46%
O=C(N/C=C\c1ccccc1)NCc1ccc(Cl)cc1	1.95%
O=C(CN1CCSCC1)N/N=C/c1ccc(Cl)cc1	-12.5%
Cc1cc(Cl)ccc1NC(=O)CN1C(=O)NC2(CCCc3ccccc32)C1=O (stereo not shown)	-1.38%
O=C(NCCCN1CCN(Cc2ccccc2)CC1)C1CCN(c2nnc(-n3cccc3)s2)CC1	-48.5%

SMILES	hERG current change (%, negative = inhibition) at 10uM
Cc1ccc(NC(=S)N2CCN(S(=O)(=O)c3c(F)cccc3F)CC2)cc1C	-17.6%
COc1ccc(C2c3ccc(O)cc3Oc3ncn(CCN4CCOCC4)c(=N)c32)cc1OC (stereo not shown)	-11.8%
Nc1ccccc1NC(=O)c1ccccc1	2.34%
O=C(O)C(=O)O.O=C(c1ccccc1)c1ccc(OCCOCCN2CCN(Cc3ccccc3)CC2)cc1	-78.9%
CC(Oc1ccc(F)cc1)C(=O)Nc1cc(S(=O)(=O)N2CCCCC2)ccc1N1CCOCC1 (stereo not shown)	-5.21%
O=C(c1ccccc1Cl)N1CCC(c2nc3c(nnn3Cc3ccco3)c(=O)[nH]2)CC1	-22.1%
COc1cc2cc(CN(Cc3cccnc3)C(=O)NCc3ccccc3)c(=O)[nH]c2cc1OC	-12.6%
CCN1CC2C3CCC(C)(O3)C2C1 (stereo not shown)	-73.1%
O=C(CSc1ccc(F)cc1)Nc1ccc(N2CCOCC2)c(Cl)c1	-20.3%
CCC(C)NCCCCOc1ccc(Br)cc1.O=C(O)C(=O)O (stereo not shown)	-32.6%
Cc1occc1-c1nnc(SCC(=O)c2ccccc2)n1CC1CCCO1 (stereo not shown)	-8.58%
Cc1nc(SCC(N)=O)[nH]c(=O)c1Cc1ccc(OC(C)C)cc1	3.98%
CCN(CC)S(=O)(=O)c1ccc(C)c(NC(=O)CN2CCN(C)CC2)c1.O=C(O)C(=O)O	-12.4%
CC1CCN(CC(O)COC2CC(C)CC(C)(C)C2)CC1.Cl (stereo not shown)	-54.5%
COc1ccc(CCC(C)NCC2CCCCC2)cc1 (stereo not shown)	-14.9%
Cc1nnc(SCC(=O)NC2CCCc3ccccc32)n1-c1ccccc1 (stereo not shown)	-0.602%
Cc1cccc(C2c3[nH]c4ccccc4c3CCN2Cc2cccn2-c2ncccn2)c1 (stereo not shown)	-77.8%
O=C1/C(=C\c2cccnc2)CN(Cc2ccccc2)C/C1=C\c1cccnc1	-29.4%
O=C(NCC(c1ccco1)N1CCc2ccccc2C1)C(=O)Nc1ccc(F)cc1F (stereo not shown)	-0.136%
CC1CCN(S(=O)(=O)c2cccc(C(=O)Nc3ccccc3)c2)CC1	-9.3%
O=C(COC(=O)Cc1ccccc1[N+](=O)[O-])NCc1ccc(Cl)cc1	-11%
Cc1ccc(N2CC(NC(=O)C(=O)c3c(C)[nH]c4ccccc34)CC2=O)cc1C (stereo not shown)	-10.1%

Source: PMC4336329 (PLoS ONE, 2015)
